In all, about 5,500 compounds went through this assay and about 2,000 (36%) were called active. Inconclusive results (about 18%) are left out. Cut-off read from the data, not from the text of the source: active = normalized growth mostly below about 0.91 (no sharp cut-off); inconclusive = no clear call, values can overlap the other calls; inactive = mostly above about 0.92. The list shows a part of the results.
Assay: chemical genetic growth profiling, strain panel (AID 1159580);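 note: tested at 20 µM; growth read once vehicle control cultures reached saturation at 30 °C; 1 = growth at the plate median or of vehicle wells; lower values mean less growth of the strain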
Conditions: growth OD

Measured: normalized growth

O=c1c(-c2ccccc2)coc2cc(O)cc(O)c12
inactive: S. cerevisiae deletion strains, locus YJL187C, strain SWE1, stronger effect = lower value 0.992 | S. cerevisiae deletion strains, locus YJR075W, strain HOC1, stronger effect = lower value 0.884 | S. cerevisiae deletion strains, locus YKL068W, stronger effect = lower value 0.951 | S. cerevisiae deletion strains, locus YKL160W, strain elf1, stronger effect = lower value 0.974 | S. cerevisiae deletion strains, locus YKL190W, strain CNB1, stronger effect = lower value 0.929 | S. cerevisiae deletion strains, locus YKR026C, strain gcn3, stronger effect = lower value 1 | S. cerevisiae deletion strains, locus YKR091W, strain srl3, stronger effect = lower value 1.01 | S. cerevisiae deletion strains, locus YLL001W, strain dnm1, stronger effect = lower value 0.965 | S. cerevisiae deletion strains, locus YLL026W, stronger effect = lower value 1 | S. cerevisiae deletion strains, locus YLL041C, strain sdh2, stronger effect = lower value 1.01 | S. cerevisiae deletion strains, locus YLR027C, strain aat2, stronger effect = lower value 1 | S. cerevisiae deletion strains, locus YLR102C, strain apc9, stronger effect = lower value 0.953 | S. cerevisiae deletion strains, locus YLR221C, strain rsa3, stronger effect = lower value 0.923 | S. cerevisiae deletion strains, locus YLR258W, strain gsy2, stronger effect = lower value 0.982 | S. cerevisiae deletion strains, locus YLR262C, strain YPT6 (second series), stronger effect = lower value 0.915 | S. cerevisiae deletion strains, locus YLR262C, strain YPT6, stronger effect = lower value 0.606 | S. cerevisiae deletion strains, locus YLR320W, strain mms22, stronger effect = lower value 0.98 | S. cerevisiae deletion strains, locus YLR342W, strain FKS1, stronger effect = lower value 0.976 | S. cerevisiae deletion strains, locus YLR357W, strain rsc2, stronger effect = lower value 0.881 | S. cerevisiae deletion strains, locus YLR370C, strain arc18, stronger effect = lower value 1.01 | S. cerevisiae deletion strains, locus YLR384C, strain iki3, stronger effect = lower value 1.02 | S. cerevisiae deletion strains, locus YML120C, strain ndi1, stronger effect = lower value 0.963 | S. cerevisiae deletion strains, locus YMR078C, strain ctf18, stronger effect = lower value 0.964 | S. cerevisiae deletion strains, locus YMR125W, strain sto1, stronger effect = lower value 0.997 | S. cerevisiae deletion strains, locus YMR129W, stronger effect = lower value 1.02 | S. cerevisiae deletion strains, locus YMR205C, strain PFK2, stronger effect = lower value 1.02 | S. cerevisiae deletion strains, locus YMR231W, strain pep5, stronger effect = lower value 1 | S. cerevisiae deletion strains, locus YNL071W, strain lat1, stronger effect = lower value 1.01 | S. cerevisiae deletion strains, locus YNL209W, strain ssb2, stronger effect = lower value 0.936 | S. cerevisiae deletion strains, locus YNL248C, strain rpa49, stronger effect = lower value 0.989 | S. cerevisiae deletion strains, locus YNL322C, strain KRE1 (second series), stronger effect = lower value 1.01 | S. cerevisiae deletion strains, locus YNR049C, strain mso1, stronger effect = lower value 1.01 | S. cerevisiae deletion strains, locus YOL012C, strain htz1 0.305 | S. cerevisiae deletion strains, locus YOR001W, strain rrp6, stronger effect = lower value 0.964 | S. cerevisiae deletion strains, locus YOR070C, strain gyp1, stronger effect = lower value 1.01 | S. cerevisiae deletion strains, locus YOR080W, strain dia2, stronger effect = lower value 1 | S. cerevisiae deletion strains, locus YOR083W, strain WHI5, stronger effect = lower value 0.938 | S. cerevisiae deletion strains, locus YOR106W, strain vam3, stronger effect = lower value 0.924 | S. cerevisiae deletion strains, locus YOR265W, strain rbl2, stronger effect = lower value 1.01 | S. cerevisiae deletion strains, locus YOR270C, strain vph1, stronger effect = lower value 0.912 | S. cerevisiae deletion strains, locus YOR290C, strain snf2, stronger effect = lower value 0.886 | S. cerevisiae deletion strains, locus YOR316C, strain cot1, stronger effect = lower value 0.979 | S. cerevisiae deletion strains, locus YPL051W, strain arl3, stronger effect = lower value 0.947 | S. cerevisiae deletion strains, locus YPL078C, strain atp4, stronger effect = lower value 0.967 | S. cerevisiae deletion strains, locus YPL106C, strain sse1, stronger effect = lower value 1.03 | S. cerevisiae deletion strains, locus YPL240C, strain hsp82, stronger effect = lower value 0.996 | S. cerevisiae deletion strains, locus YPR119W, strain clb2, stronger effect = lower value 0.992 | S. cerevisiae deletion strains, locus YPR141C, strain kar3, stronger effect = lower value 0.99
active: S. cerevisiae deletion strains, locus YJR043C, strain POL32, stronger effect = lower value 0.709 | S. cerevisiae deletion strains, locus YKL009W, strain mrt4, stronger effect = lower value 0.859 | S. cerevisiae deletion strains, locus YKL085W, strain MDH1 (second series), stronger effect = lower value 0.799 | S. cerevisiae deletion strains, locus YKL085W, strain MDH1, stronger effect = lower value 0.799 | S. cerevisiae deletion strains, locus YKR001C, strain vps1, stronger effect = lower value 0.567 | S. cerevisiae deletion strains, locus YLR039C, strain RIC1, stronger effect = lower value 0.506 | S. cerevisiae deletion strains, locus YLR058C, strain SHM2, stronger effect = lower value 0.311 | S. cerevisiae deletion strains, locus YLR268W, strain sec22, stronger effect = lower value 0.789 | S. cerevisiae deletion strains, locus YLR371W, strain rom2, stronger effect = lower value 0.715 | S. cerevisiae deletion strains, locus YLR418C, strain cdc73, stronger effect = lower value 0.534 | S. cerevisiae deletion strains, locus YML016C, strain PPZ1, stronger effect = lower value 0.829 | S. cerevisiae deletion strains, locus YML032C, strain rad52, stronger effect = lower value 0.746 | S. cerevisiae deletion strains, locus YML124C, strain tub3, stronger effect = lower value 0.885 | S. cerevisiae deletion strains, locus YMR058W, strain fet3, stronger effect = lower value 0.682 | S. cerevisiae deletion strains, locus YMR223W, strain ubp8, stronger effect = lower value 0.783 | S. cerevisiae deletion strains, locus YMR263W, strain SAP30, stronger effect = lower value 0.774 | S. cerevisiae deletion strains, locus YMR307W, strain GAS1, stronger effect = lower value 0.57 | S. cerevisiae deletion strains, locus YNL067W, strain RPL9B, stronger effect = lower value 0.842 | S. cerevisiae deletion strains, locus YNL233W, strain BNI4, stronger effect = lower value 0.792 | S. cerevisiae deletion strains, locus YNL250W, strain rad50, stronger effect = lower value 0.824 | S. cerevisiae deletion strains, locus YNL271C, strain bni1, stronger effect = lower value 0.646 | S. cerevisiae deletion strains, locus YNL298W, strain CLA4, stronger effect = lower value 0.766 | S. cerevisiae deletion strains, locus YNL307C, strain MCK1, stronger effect = lower value 0.714 | S. cerevisiae deletion strains, locus YNR052C, strain pop2, stronger effect = lower value 0.65 | S. cerevisiae deletion strains, locus YOL147C, strain pex11, stronger effect = lower value 0.588 | S. cerevisiae deletion strains, locus YOR061W, strain CKA2, stronger effect = lower value 0.869 | S. cerevisiae deletion strains, locus YOR069W, strain VPS5, stronger effect = lower value 0.848 | S. cerevisiae deletion strains, locus YOR136W, strain idh2, stronger effect = lower value 0.905 | S. cerevisiae deletion strains, locus YOR144C, strain elg1, stronger effect = lower value 0.686 | S. cerevisiae deletion strains, locus YOR184W, strain ser1, stronger effect = lower value 0.669 | S. cerevisiae deletion strains, locus YPL055C, strain LGE1, stronger effect = lower value 0.744 | S. cerevisiae deletion strains, locus YPL241C, strain CIN2, stronger effect = lower value 0.911 | S. cerevisiae deletion strains, locus YPR163C, strain tif3, stronger effect = lower value 0.643 | S. cerevisiae deletion strains, locus YPR167C, strain met16, stronger effect = lower value 0.815 | S. cerevisiae deletion strains, strain wtn01, stronger effect = lower value 0.767 | S. cerevisiae strains, strain wild type, stronger effect = lower value 0.772

Source: PubChem BioAssay AID1159580 (chemical genetic matrix, 2015)
